Reference: article PMC11006913
Residue numbers refer to the chain shown, from its start.

What was measured:
Assay in all cases: PBM; 200 nM protein, PBS
Details in all cases: dsDNA, one strand shown
HOXA7 [1] = biological target: HOXA7 (Homo sapiens, UniProt P31268 116-202)
HOXA7 [2] = biological target: HOXA7 (Homo sapiens, UniProt P31268 116-202, W177C)
PAX4 [3] = biological target: T1, PAX4 (Homo sapiens, UniProt O43316 9-242, R200K)
T1 sequence: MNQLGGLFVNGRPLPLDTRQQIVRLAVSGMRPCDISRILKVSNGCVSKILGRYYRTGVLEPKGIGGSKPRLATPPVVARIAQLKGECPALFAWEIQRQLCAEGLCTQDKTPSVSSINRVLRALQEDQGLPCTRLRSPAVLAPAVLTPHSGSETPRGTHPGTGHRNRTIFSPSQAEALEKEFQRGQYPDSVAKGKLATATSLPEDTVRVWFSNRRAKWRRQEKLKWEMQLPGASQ

PAX4 [4] = biological target: T2, PAX4 (Homo sapiens, UniProt O43316 9-242)
T2 sequence: T1 sequence with K192R

PAX4 [5] = biological target: T3, PAX4 (Homo sapiens, UniProt O43316 9-242, R200Q)
T3 sequence: T1 sequence with K192Q

PAX4 [6] = biological target: T4, PAX4 (Homo sapiens, UniProt O43316 9-242, F177V)
T4 sequence: T1 sequence with F169V, K192R

PAX4 [7] = biological target: T5, PAX4 (Homo sapiens, UniProt O43316 9-242, F177Y)
T5 sequence: T1 sequence with F169Y, K192R

PAX4 [8] = biological target: T6, PAX4 (Homo sapiens, UniProt O43316 9-242, R227W)
T6 sequence: T1 sequence with K192R, R219W

PITX2 = PITX2 (Homo sapiens, UniProt Q99697 72-157)
PROP1 [9] = biological target: PROP1 (Homo sapiens, UniProt O75360 56-141)
PROP1 [10] = biological target: PROP1 (Homo sapiens, UniProt O75360 56-141, R99H)
PROP1 [11] = biological target: PROP1 (Homo sapiens, UniProt O75360 56-141, F88S)
HOXD13 [12] = biological target: HOXD13 (Homo sapiens, UniProt P35453 263-343, T313R)
HOXD13 [13] = biological target: HOXD13 (Homo sapiens, UniProt P35453 263-343)
HOXD13 [14] = biological target: HOXD13 (Homo sapiens, UniProt P35453 263-343, T313A)
HOXC9 = HOXC9 (Homo sapiens, UniProt P31274 178-260, R222W)
Chain of HOXC9 (P31274 178-260 R222W): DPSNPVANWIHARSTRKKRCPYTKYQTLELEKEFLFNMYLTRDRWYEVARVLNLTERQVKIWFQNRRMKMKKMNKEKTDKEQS

Chain of HOXA7 (Homo sapiens, UniProt P31268 116-202) (P31268 116-202): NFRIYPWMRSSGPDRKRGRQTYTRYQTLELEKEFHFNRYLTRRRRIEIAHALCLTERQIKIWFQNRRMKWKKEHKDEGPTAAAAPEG
Chain of HOXA7 (Homo sapiens, UniProt P31268 116-202, W177C) (P31268 116-202 W177C): as the sequence (P31268 116-202) above, with W62C counted along it
Chain of PROP1 (Homo sapiens, UniProt O75360 56-141, R99H) (O75360 56-141 R99H): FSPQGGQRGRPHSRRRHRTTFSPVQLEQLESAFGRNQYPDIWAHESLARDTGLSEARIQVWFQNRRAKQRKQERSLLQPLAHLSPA
Chain of HOXD13 (Homo sapiens, UniProt P35453 263-343, T313A) (P35453 263-343 T313A): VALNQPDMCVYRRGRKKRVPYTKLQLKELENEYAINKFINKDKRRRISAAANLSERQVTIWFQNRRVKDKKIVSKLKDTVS
Chain of HOXD13 (Homo sapiens, UniProt P35453 263-343, T313R) (P35453 263-343 T313R): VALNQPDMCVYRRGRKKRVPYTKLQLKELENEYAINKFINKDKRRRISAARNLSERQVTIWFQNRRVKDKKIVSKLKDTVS
Chain of PROP1 (Homo sapiens, UniProt O75360 56-141, F88S) (O75360 56-141 F88S): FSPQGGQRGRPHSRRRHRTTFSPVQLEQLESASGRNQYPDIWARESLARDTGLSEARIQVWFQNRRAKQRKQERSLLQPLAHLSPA
Chain of PROP1 (Homo sapiens, UniProt O75360 56-141) (O75360 56-141): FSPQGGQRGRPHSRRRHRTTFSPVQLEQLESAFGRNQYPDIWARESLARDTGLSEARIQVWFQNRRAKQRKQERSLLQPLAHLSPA
Chain of HOXD13 (Homo sapiens, UniProt P35453 263-343) (P35453 263-343): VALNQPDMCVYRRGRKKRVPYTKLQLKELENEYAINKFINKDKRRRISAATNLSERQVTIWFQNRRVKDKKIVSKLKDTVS

**Q.** How did the binding signal (HOXA7 [1]) turn out when CTCTGAGC was run?
**A.** 8.36 upbm affinity estimate (log intensity, higher = more binding, comparable within an allelic series)

**Q.** What about the binding signal (HOXA7 [2]) of the same sequence?
**A.** 8.46 upbm affinity estimate (log intensity, higher = more binding, comparable within an allelic series)

**Q.** With AGGCAGGC as the sequence, how does the binding signal (HOXA7 [1]) read?
**A.** 8.15 upbm affinity estimate (log intensity, higher = more binding, comparable within an allelic series)

**Q.** And the binding signal (PAX4 [3])?
**A.** 9.23 upbm affinity estimate (log intensity, higher = more binding, comparable within an allelic series)

**Q.** What about the binding signal (PAX4 [4]) of the same sequence?
**A.** 9.23 upbm affinity estimate (log intensity, higher = more binding, comparable within an allelic series)

**Q.** What about the binding signal (PAX4 [5]) of the same sequence?
**A.** 9.37 upbm affinity estimate (log intensity, higher = more binding, comparable within an allelic series)

**Q.** And the binding signal (PAX4 [6])?
**A.** 9.22 upbm affinity estimate (log intensity, higher = more binding, comparable within an allelic series)

**Q.** And the binding signal (PAX4 [7])?
**A.** 9.34 upbm affinity estimate (log intensity, higher = more binding, comparable within an allelic series)

**Q.** And the binding signal (PAX4 [8])?
**A.** 9.36 upbm affinity estimate (log intensity, higher = more binding, comparable within an allelic series)

**Q.** What about the binding signal (HOXA7 [2]) of the same sequence?
**A.** 8.3 upbm affinity estimate (log intensity, higher = more binding, comparable within an allelic series)

**Q.** How did the binding signal (HOXA7 [1]) turn out when AGGGCATG was run?
**A.** 8.51 upbm affinity estimate (log intensity, higher = more binding, comparable within an allelic series)

**Q.** And the binding signal (PITX2)?
**A.** 7.96 upbm affinity estimate (log intensity, higher = more binding, comparable within an allelic series)

**Q.** And the binding signal (HOXA7 [2])?
**A.** 8.49 upbm affinity estimate (log intensity, higher = more binding, comparable within an allelic series)

**Q.** Which results are given for GTATTTAA?
**A.** binding signal (HOXA7 [1]): 10.1 upbm affinity estimate (log intensity, higher = more binding, comparable within an allelic series); binding signal (PROP1 [9]): 9.2 upbm affinity estimate (log intensity, higher = more binding, comparable within an allelic series); binding signal (PROP1 [10]): 8.79 upbm affinity estimate (log intensity, higher = more binding, comparable within an allelic series); binding signal (PROP1 [11]): 7.52 upbm affinity estimate (log intensity, higher = more binding, comparable within an allelic series); binding signal (HOXA7 [2]): 8.94 upbm affinity estimate (log intensity, higher = more binding, comparable within an allelic series)

**Q.** How did the binding signal (HOXA7 [1]) turn out when CTGCTTCA was run?
**A.** 8.51 upbm affinity estimate (log intensity, higher = more binding, comparable within an allelic series)

**Q.** And the binding signal (PITX2)?
**A.** 7.83 upbm affinity estimate (log intensity, higher = more binding, comparable within an allelic series)

**Q.** And the binding signal (HOXA7 [2])?
**A.** 8.44 upbm affinity estimate (log intensity, higher = more binding, comparable within an allelic series)

**Q.** Which binding signal (HOXA7 [1]) does the source give for TATAAAAA here?
**A.** 9.87 upbm affinity estimate (log intensity, higher = more binding, comparable within an allelic series)

**Q.** What about the binding signal (HOXD13 [12]) of the same sequence?
**A.** 10.9 upbm affinity estimate (log intensity, higher = more binding, comparable within an allelic series)

**Q.** And the binding signal (HOXD13 [13])?
**A.** 11.8 upbm affinity estimate (log intensity, higher = more binding, comparable within an allelic series)

**Q.** And the binding signal (HOXD13 [14])?
**A.** 11.6 upbm affinity estimate (log intensity, higher = more binding, comparable within an allelic series)

**Q.** What about the binding signal (HOXC9) of the same sequence?
**A.** 11.1 upbm affinity estimate (log intensity, higher = more binding, comparable within an allelic series)

**Q.** And the binding signal (HOXA7 [2])?
**A.** 8.84 upbm affinity estimate (log intensity, higher = more binding, comparable within an allelic series)

**Q.** How did the binding signal (HOXA7 [1]) turn out when AGAATTAC was run?
**A.** 9.68 upbm affinity estimate (log intensity, higher = more binding, comparable within an allelic series)

**Q.** And the binding signal (HOXA7 [2])?
**A.** 8.8 upbm affinity estimate (log intensity, higher = more binding, comparable within an allelic series)

**Q.** For GCGGCTAC, which binding signal (HOXA7 [1]) is on record?
**A.** 8.37 upbm affinity estimate (log intensity, higher = more binding, comparable within an allelic series)

**Q.** And the binding signal (HOXA7 [2])?
**A.** 8.37 upbm affinity estimate (log intensity, higher = more binding, comparable within an allelic series)

**Q.** With AGAGCAAG as the sequence, how does the binding signal (HOXA7 [1]) read?
**A.** 8.36 upbm affinity estimate (log intensity, higher = more binding, comparable within an allelic series)

**Q.** What about the binding signal (HOXA7 [2]) of the same sequence?
**A.** 8.46 upbm affinity estimate (log intensity, higher = more binding, comparable within an allelic series)

**Q.** With CCTTATAA as the sequence, how does the binding signal (HOXA7 [1]) read?
**A.** 9.62 upbm affinity estimate (log intensity, higher = more binding, comparable within an allelic series)

**Q.** What about the binding signal (HOXA7 [2]) of the same sequence?
**A.** 8.88 upbm affinity estimate (log intensity, higher = more binding, comparable within an allelic series)

**Q.** What does the source list for TACGTTAA?
**A.** binding signal (HOXA7 [1]): 9.58 upbm affinity estimate (log intensity, higher = more binding, comparable within an allelic series); binding signal (HOXA7 [2]): 8.79 upbm affinity estimate (log intensity, higher = more binding, comparable within an allelic series)

**Q.** For CACGGAAG, which binding signal (HOXA7 [1]) is on record?
**A.** 8.42 upbm affinity estimate (log intensity, higher = more binding, comparable within an allelic series)

**Q.** What about the binding signal (HOXA7 [2]) of the same sequence?
**A.** 8.45 upbm affinity estimate (log intensity, higher = more binding, comparable within an allelic series)

**Q.** How did the binding signal (HOXA7 [1]) turn out when CGCTGTGC was run?
**A.** 8.49 upbm affinity estimate (log intensity, higher = more binding, comparable within an allelic series)

**Q.** What about the binding signal (HOXA7 [2]) of the same sequence?
**A.** 8.35 upbm affinity estimate (log intensity, higher = more binding, comparable within an allelic series)

**Q.** For CGGAAGGC, which binding signal (HOXA7 [1]) is on record?
**A.** 8.5 upbm affinity estimate (log intensity, higher = more binding, comparable within an allelic series)

**Q.** And the binding signal (HOXA7 [2])?
**A.** 8.35 upbm affinity estimate (log intensity, higher = more binding, comparable within an allelic series)

**Q.** With CCATGCTC as the sequence, how does the binding signal (HOXA7 [1]) read?
**A.** 8.55 upbm affinity estimate (log intensity, higher = more binding, comparable within an allelic series)

**Q.** What about the binding signal (HOXA7 [2]) of the same sequence?
**A.** 8.51 upbm affinity estimate (log intensity, higher = more binding, comparable within an allelic series)
